Screens (PubChem BioAssay)
Rows were chosen to be rich in hits. Some 2.9% of all compounds tested hit in one or more screens of this group.
ADAM10 inh: inhibits human ADAM10 | O14672 | recombinant ADAM10, EDANS/DABCYL FRET peptide cleavage, 3 h | inhibition, % at 7 µM | 370,000 compounds, 0.62% hits | AID 720582;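 active = inhibition above a per-campaign cutoff equal to the mean of compounds falling between control-based bounds plus 3 SD, cut at about 20% in these data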
PLC-beta3 inh: blocks human PLC-beta3 enzyme activity; inhibition, % at 12.2 µM; Q01970; 370,000 compounds, 0.18% hits; Purified PLC-beta3, fluorogenic substrate, fluorescence; in the data active = inhibition above about 11%
PLC-gamma1 inh: blocks human PLC-gamma1 enzyme activity | P19174 | purified PLC-gamma1, fluorogenic substrate, fluorescence | inhibition, % at 12.2 µM | 370,000 compounds, 0.84% hits; in the data active = inhibition above about 9.5%
KLK7 zymogen act: proKLK7 (human) activation, primary screen; P49862; purified proKLK7, EDANS-DABCYL substrate fluorescence; 100% is mature enzyme control, 0% vehicle; activation, % at 7 µM; 370,000 compounds, 0.9% hits;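 active = activation above the mean of all tested compounds plus 3 SD, computed per campaign excluding outliers beyond control limits, cut at about 13% in these data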
ADAM17 inh: ADAM17 inhibition, QFRET primary screen. inhibition, % at 6.95 µM. P78536. AID 720648. recombinant ADAM17, EDANS/DABCYL FRET peptide cleavage. 370,000 compounds, 0.83% hits;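 active = inhibition above the mean of compounds lying between control limits plus 3 SD, set per campaign, cut at about 8.5% in these data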
ADAM10 confirm: human ADAM10 inhibition, confirmation. shares compounds with ADAM10 inh. ADAM10 QFRET peptide cleavage, EDANS fluorescence. inhibition, % at 6.95 µM. 2,100 compounds, 1% hits. AID 743208;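 active = inhibition above about 20% chosen separately for each screening run, limit read from the data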
ADAM17 counter: inhibits human ADAM17 in ADAM10 exosite counter-screen; shares compounds with ADAM10 inh; ADAM17 QFRET peptide cleavage, EDANS fluorescence; inhibition, % at 6.95 µM; 2,100 compounds, 0.5% hits;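 active = mean triplicate inhibition above the solvent-only control wells' mean plus 3 SD, cut at about 12% in these data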
Numbers stand for hits; - = inactive; . = no result given.

SMILES	ADAM10 inh	PLC-beta3 inh	PLC-gamma1 inh	KLK7 zymogen act	ADAM17 inh	ADAM10 confirm	ADAM17 counter
Cc1onc(-c2ccccc2Cl)c1C(=O)Nc1nnc(Cc2ccc(Cl)cc2)s1	23	-	-	-	-	-	-
O=C(O)CC/C(=N/NC(=O)c1cccs1)c1ccccc1	-	-	-	-	-	.	.
COc1ccc(NC(=O)COc2coc(CN3CCCc4ccccc43)cc2=O)cc1	-	-	-	-	-	.	.
COc1cc2c(cc1OC)C(c1ccccc1)N(C(=O)c1ccccc1F)CC2 (stereo not given)	21	-	-	-	-	-	-
CN(C)c1ccc(C(CNS(=O)(=O)c2ccc(F)cc2)c2c[nH]c3ccccc23)cc1 (stereo not given)	22	-	-	-	-	-	-
C[C@H]1[C@@H](NCC2CCCCC2)CC[C@@]23CCCN2C(=O)CCC[C@@H]13	-	-	-	.	-	.	.
COc1ccc2c(CC(=O)Nc3ccc(OC)c(S(=O)(=O)N4CCOCC4)c3)coc2c1	-	-	-	-	-	.	.
CC1(Cc2ccc(Cl)c(Cl)c2)C(=O)Nc2ccc(S(=O)(=O)NC3CCCCC3)cc21 (stereo not given)	20.2	-	-	-	-	-	-
O=C(COC(=O)C1CCN(c2ccc(C(F)(F)F)cn2)CC1)Nc1ccc(Cl)cc1	27	-	-	-	-	-	-
COc1ccc(N2CCN(Cc3nc(N)nc(Nc4ccc(C)c(Cl)c4)n3)CC2)cc1	21	-	-	-	-	-	-
COc1ccccc1NS(=O)(=O)c1cccc(NC(=O)Nc2cccc(Cl)c2)c1	30.7	-	-	-	-	-	-
Oc1ccccc1CN(Cc1ccco1)CC(O)COCc1ccc(Cl)cc1 (stereo not given)	23	-	-	-	-	-	-
CCC(=O)Nc1ccc2ccccc2c1	-	-	-	-	-	.	.
O=c1oc2c(CN3CCOCC3)c(O)ccc2c2ccccc12	-	-	-	-	-	.	.
COc1ccccc1Oc1coc2cc(OCC(N)=O)ccc2c1=O	-	-	-	-	-	.	.
CCCCn1nnnc1C(c1ccccc1)N1CCN(c2cc(C)ccc2C)CC1 (stereo not given)	-	-	-	-	-	.	.
Cc1oc2c(c(C)cc3oc(=O)c(CC(=O)N[C@@H](CC(C)C)C(=O)O)c(C)c32)c1C	-	-	-	-	-	.	.
CC1=C(C(=O)N2CCOCC2)CC(CC(=O)NC2CCCCC2)C(=O)N1Cc1ccc(C(C)(C)C)cc1 (stereo not given)	-	-	-	-	-	.	.
Cn1cccc1-c1nc2ccc(NC(=O)c3ccccc3)cc2[nH]1	-	-	-	-	-	.	.
CCOC(=O)N1CCN(CCC(=O)Nc2ccc(OC)cc2)CC1	71	-	-	-	-	-	-
COc1ccc(/C=N/NC(=O)c2ccn[nH]2)cc1COc1ccc(Cl)cc1Cl	21	-	-	-	-	-	-
CCOC(=O)c1ccc(N2C(=O)c3n[nH]c(-c4ccco4)c3C2c2cccc([N+](=O)[O-])c2)cc1 (stereo not given)	32.8	-	13.4	-	-	-	-
COc1cc(/C=C2/CC/C(=C/c3ccc(O)c(OC)c3)C2=O)ccc1O	-	-	-	-	-	.	.
O=C1c2cc(CO)cc(O)c2C(=O)c2c(O[C@@H]3OC(CO)[C@@H](O)[C@@H](O)[C@@H]3O)cccc21 (stereo not given in full)	-	-	-	-	-	.	.
COc1ccccc1C(=O)NC(=S)Nc1cccc2cc(O)ccc12	25	-	-	-	-	-	-
SMILES	ADAM10 inh	PLC-beta3 inh	PLC-gamma1 inh	KLK7 zymogen act	ADAM17 inh	ADAM10 confirm	ADAM17 counter
COc1ccc(OCC(=O)NNC(=O)c2ccc3c(=O)n4c(nc3c2)CCC4)cc1	71.3	-	-	-	-	-	-
CCCC1CC(C)(c2csc(Nc3ccc(OCC)cc3)n2)OC1=O (stereo not given)	21	-	-	-	-	-	-
COc1ccc(NC(=S)NC23CN4CN(CN(C4)C2)C3)cc1	83	-	-	-	-	-	-
Cc1cc(C(=O)OC(C(=O)Nc2ccc(C)c(Cl)c2)c2ccccc2)c(C)o1 (stereo not given)	22.3	-	-	-	-	-	-
COc1cc(OC)cc(C(=O)N[C@H](C(=O)OCC(=O)Nc2ccc(C(C)C)cc2)C(C)C)c1	20.6	-	-	-	-	-	-
CCOC(=O)c1ccc(N2C(=O)c3n[nH]c(-c4ccco4)c3C2c2ccc([N+](=O)[O-])cc2)cc1 (stereo not given)	23	-	-	-	-	-	-
CC[C@]12c3[nH]c4cc(-c5ccco5)ccc4c3CCN1C(=O)[C@@H](CC(=O)NCC13CC4CC(CC(C4)C1)C3)C[C@@H]2C(=O)N1CCN(C(=O)c2ccco2)CC1	-	-	-	-	-	.	.
O=C(Cn1cc([N+](=O)[O-])cn1)N1CCc2ccccc21	-	-	-	-	-	.	.
CCCNC(=O)c1cc(C2CCCCN2S(=O)(=O)c2ccccc2)on1 (stereo not given)	83.8	-	-	-	-	-	-
COc1cccc(NC(=S)NNC(=O)c2ccccc2OC(F)F)c1	21	-	-	-	-	-	-
Cc1cccc(CCNC(=O)CCc2nc(-c3ccccc3F)no2)c1	20	-	-	-	-	-	-
CN(Cc1ccccc1)C(=O)OCc1cn(Cc2ccccc2)nn1	-	-	-	-	-	.	.
CC1(C(=O)NCc2ccccc2)CN(S(C)(=O)=O)CC(=O)N1Cc1cccc(C(F)(F)F)c1 (stereo not given)	-	-	-	-	-	.	.
Cc1ccc(S(=O)(=O)N(C)c2ccc(OCC(=O)Nc3nc4c(ccc5ccccc54)s3)cc2)cc1	-	-	-	-	-	.	.
Cc1ccccc1Nc1nc(N)nc(COC(=O)c2cccc(S(=O)(=O)NCc3ccccc3)c2)n1	23	-	-	-	-	-	-
CC(=O)Oc1cccc(Nc2ncnc3ccccc23)c1	82.9	-	-	-	-	-	-
C[C@H]1[C@H](NC(=O)c2cccc(Cl)c2)CC[C@@]23CCCN2C(=O)CCC[C@@H]13	-	-	-	.	-	.	.
COc1cc(/C=N/NC(=O)Cc2ccccc2)cc([N+](=O)[O-])c1O	-	-	-	-	-	.	.
CC(=O)Nc1ccc(S(=O)(=O)NCCSCc2ccc(Cl)cc2Cl)cc1	22	-	-	-	-	-	-
CNC(=O)CSCc1cnn(-c2ccccc2)c1-n1cccc1	-	-	-	-	-	.	.
COc1cc(-n2c(C)nc3cc(C(=O)N4CCN(C(C)=O)CC4)ccc32)cc(OC)c1OC	-	-	-	-	-	.	.
CC(NC(=O)c1cccs1)C(S)c1ccccc1 (stereo not given)	34.5	-	-	-	14.6	-	-
Cc1ccc(C)c(-c2cc(C(=O)NCc3cccs3)c3ccccc3n2)c1	20	-	-	-	-	-	-
